The results in this text go back to PubChem BioAssay (NCI).

About 83,000 compounds went through this panel and 20% of them were active in at least one assay; those are over-represented in the sample as a whole.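 Note: values are percent growth. 100 is the growth of untreated cells, values between 100 and 0 indicate rising inhibition; between -100 and 0 indicates cell death.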 Values without a mark were called inactive. Active and inactive are the calls of the source. How the source made its calls: active means growth percent below 10; inactive means the rest.

Experiment in all cases: NCI-60 one-dose screen, 48 h (100 = growth as untreated, 0 = no growth, -100 = all killed)
Common to all, as to conditions: 10 µM unless noted

The subject of assay [1] is HCT-15 colon.
For assay [2], the system named is HT29 colon.
Assay [3] relates to SNB-75 CNS.
Assay [4] has as its system SNB-19 CNS.
The test system of assay [5] is U251 CNS.
Assay [6] has as its system PC-3 prostate.
Assay [7] relates to SK-MEL-5 melanoma.
Assay [8] relates to LOX IMVI melanoma.
For assay [9], the system named is SK-MEL-28 melanoma.

Regarding `CCCCCCCN(CCCCCCC)C(=N)c1ccnc2ccccc12`, the growth is -72.1% (active) in [1]; -50.2% (active) in assay [2]; -68.3% (active) in assay [3]; -51.1% (active) in assay [4]; -87.5% (active) in assay [5]; -22.4% (active) in [6]. Further, the growth was -98.3% (active) in [7], -94.4% (active) in assay [8] and -74.1% (active) in assay [9].
Consider `CCCCC(=O)OC1CCCCC1C` (configuration not stated), for which the growth in assay [1] is 108%; in assay [2], 88.2%; in assay [3] it was 87.6%; in assay [4] it was 100%; in [5], 85.6%; in assay [6], 68.1%. The growth in assay [7] is 91.2%; in assay [8], 97.9%; in assay [9], 98.4%.
For `Cn1cc(-c2csc(-c3cn(CCCN4CCCCC4)c4ccc(Br)cc34)n2)c2cccnc21`, the growth in [1] is -78.2% (active); in [2] it was -72.8% (active); in assay [3], 63.6%; in assay [4], -45.3% (active); in assay [5] it was -80.6% (active); in [6], -8.66% (active). Further, the growth in assay [7] is -33.7% (active); in assay [8], -71.4% (active); in assay [9], -86.6% (active).
Take `Cc1cc(N(CCCNc2ccnc3cc(Cl)ccc23)Cc2ccco2)nc(N2CCN(C)CC2)n1`: the growth was 16.9% in assay [1]; 12.4% in [2]; 68.7% in assay [3]; 58.2% in assay [4]; 28.6% in [5]; 51.5% in assay [6]. The growth is -42.6% (active) in assay [7], 0.725% (active) in [8] and -75.2% (active) in [9].
Regarding `O=Cc1nc2ccccc2[nH]1`, the growth in [1] was 108%; in assay [2] it was 91%; in assay [3], 80%; in assay [4], 101%; in assay [5], 92.2%; in [6], 78.7%. Further, the growth in [7] was 102%; in [8], 91.2%; in assay [9] it was 116%.
For `Fc1ccc(Nc2nc(Nc3ccc(-c4nc5ccccc5[nH]4)cc3)nc(N3CCCC3)n2)cc1`, the growth was -8.99% (active) in assay [1]; 36.1% in assay [2]; 65.4% in assay [3]; 103% in assay [4]; 55.8% in [5]; 33.8% in assay [6]. Further, the growth is 87% in assay [7], 3.18% (active) in assay [8] and 47.7% in assay [9].
In the case of `N#Cc1cnc2cc(OC[C@@H](O)CO)c(NC(=O)C3CCCC3)cc2c1Nc1ccc(OCc2cccc(F)c2)c(Cl)c1`, the growth in [1] was 29.4%; in assay [2], -11.3% (active); in [3] it was -0.333% (active); in [4], 65.3%; in [5], 61.9%; in assay [6] it was -58.9% (active). For the same compound, the growth in assay [7] is 61.5%; in assay [8], -84.8% (active); in assay [9], -85.2% (active).
On to `CC(=O)OC(C)COc1ccc(-c2ccccc2)cc1` (configuration not stated), for which the growth in assay [1] is 107%; in assay [2], 86%; in [3], 89.6%; in assay [4], 103%; in [5] it was 76.4%; in assay [6], 86.1%. Moreover, the growth in [7] is 99.8%; in assay [8] it was 110%; in assay [9] it was 104%.
On to `N#CC1=C(N)Oc2c(sc3c(F)cccc23)C1c1ccc(Cl)cc1` (configuration not stated), for which the growth in [1] is 23.9%; in assay [2] it was 15.6%; in [3] it was 13.8%; in assay [4], 29.2%; in assay [5] it was 25.7%; in [6] it was 8.41% (active). Moreover, the growth in assay [7] is 18.1%; in assay [8], 30.3%; in assay [9] it was 49.6%.
`OCC(CO)(CCl)CCl`: the growth was 109% in assay [1]; 96.6% in assay [2]; 96.8% in [3]; 98.7% in assay [4]; 84.8% in [5]; 80.2% in [6]. The growth in assay [7] is 104%; in assay [8] it was 98.2%; in assay [9], 103%.
Turning to `Cn1cc(-c2csc(-c3cn(CCCN4CCCCC4)c4ccc(F)cc34)n2)c2cccnc21`, the growth was 77.5% in assay [1]; 75.2% in assay [2]; 77.2% in assay [3]; 90.3% in assay [4]; 85.2% in assay [5]; 71.5% in assay [6]. The growth in assay [7] was -27.7% (active); in assay [8], 85.4%; in assay [9], -78.9% (active).
Turning to `O=C1CNCCN1`, the growth in assay [1] was 100%; in [2] it was 100%; in assay [3], 92.6%; in assay [4], 104%; in [5] it was 104%; in assay [6], 96.5%. Besides, the growth in assay [7] was 101%; in [8], 98.5%; in [9], 105%.
As to `Brc1ccc2c(c1)c(-c1nc(-c3c[nH]c4ncccc34)cs1)cn2CCCN1CCCCC1`, the growth in assay [1] was -80% (active); in [2] it was -87.2% (active); in assay [3], 67.6%; in [4], -68.3% (active); in assay [5] it was -84.2% (active); in [6] it was 2.12% (active). In addition, the growth in assay [7] was -59.5% (active); in [8] it was -93.5% (active); in [9], -84.8% (active).
